Results filed as inconclusive are left out. A call without a number means that no potency is given here. Activity calls are given as the source filed them. Calls come from the whole dose curve; as a rule, active = well fitted inhibition curve with a large enough effect; inconclusive = small, poorly fitted or top-dose-only effect; inactive = flat fitted curve, though single readings scatter.
Potency is the fitted concentration of half-maximal effect.

Chain of Voltage-gated inwardly rectifying potassium channel KCNH2 (Homo sapiens) (Q12809 whole entry, looked up): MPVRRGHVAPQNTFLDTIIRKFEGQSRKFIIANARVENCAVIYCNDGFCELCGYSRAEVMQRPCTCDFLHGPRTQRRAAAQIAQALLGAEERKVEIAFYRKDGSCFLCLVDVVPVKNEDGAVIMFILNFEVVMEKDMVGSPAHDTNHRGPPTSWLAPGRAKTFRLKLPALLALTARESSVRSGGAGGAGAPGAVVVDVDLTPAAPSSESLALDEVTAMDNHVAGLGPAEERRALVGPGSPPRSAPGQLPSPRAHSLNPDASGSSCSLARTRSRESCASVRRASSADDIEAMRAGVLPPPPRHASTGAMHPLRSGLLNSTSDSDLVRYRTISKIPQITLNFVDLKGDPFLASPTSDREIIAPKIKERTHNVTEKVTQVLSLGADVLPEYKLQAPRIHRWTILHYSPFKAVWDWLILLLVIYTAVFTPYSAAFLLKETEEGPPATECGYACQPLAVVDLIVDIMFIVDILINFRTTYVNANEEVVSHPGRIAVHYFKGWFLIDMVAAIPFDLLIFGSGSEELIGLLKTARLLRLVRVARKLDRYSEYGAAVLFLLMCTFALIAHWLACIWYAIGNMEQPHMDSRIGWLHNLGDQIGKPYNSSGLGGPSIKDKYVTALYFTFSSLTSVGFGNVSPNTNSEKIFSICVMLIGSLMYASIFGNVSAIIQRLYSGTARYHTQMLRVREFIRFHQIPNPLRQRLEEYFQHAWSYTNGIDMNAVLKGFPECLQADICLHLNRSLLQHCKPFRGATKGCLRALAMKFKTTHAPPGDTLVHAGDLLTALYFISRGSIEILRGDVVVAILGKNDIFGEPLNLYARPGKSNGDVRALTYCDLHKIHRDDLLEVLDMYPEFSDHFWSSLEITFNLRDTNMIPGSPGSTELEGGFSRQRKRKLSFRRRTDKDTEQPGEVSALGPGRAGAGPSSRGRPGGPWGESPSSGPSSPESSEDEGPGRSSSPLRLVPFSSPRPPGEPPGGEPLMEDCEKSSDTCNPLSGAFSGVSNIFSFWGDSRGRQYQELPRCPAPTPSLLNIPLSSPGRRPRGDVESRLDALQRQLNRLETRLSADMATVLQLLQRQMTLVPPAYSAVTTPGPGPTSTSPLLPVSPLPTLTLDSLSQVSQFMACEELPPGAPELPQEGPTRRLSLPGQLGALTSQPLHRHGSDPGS

The target of the test is Voltage-gated inwardly rectifying potassium channel KCNH2 (Homo sapiens) (UniProt Q12809). The test is described as follows: qHTS Assay for Small Molecule Inhibitors of the Human hERG Channel Activity (AID 588834).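 Note: lower thallium flux fluorescence means stronger hERG block; nearly all actives have a fitted effect of over 50% in size.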 Particulars: U2OS BacMam hERG, FluxOR thallium flux fluorescence; series mostly up to 46.1 µM. In short, it runs like this:
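Thallium-flux (FluxOR) read-out on FDSS: fluorescence read 10 s before and 2 min after stimulation buffer. hERG-BacMam-transduced U2OS cells, compound exposure about 10 min. AC50 by standard Hill equation.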
(In general: In qHTS, concentration-response curves come from the screen itself.)
Take `CN(C)c1ccc(N=NS(=O)(=O)O)cc1`: the Potency entry was “inactive”.
Consider `Nc1ccc(C(=O)O)c(O)c1`, for which the Potency entry is “inactive”.
As for `Nc1ccn([C@@H]2O[C@H](CO)[C@@H](O)[C@@H]2O)c(=O)n1`, the Potency entry is “inactive”.
Next, `CC(C)(C)NCC(O)COc1nsnc1N1CCOCC1` (stereo not given): “inactive”.
Next, `CN(C)CCn1nnnc1SCC1=C(C(=O)O)N2C(=O)[C@@H](NC(=O)Cc3csc(N)n3)[C@H]2SC1`: “inactive”.
Regarding `O=C1CN(/N=C/c2ccc([N+](=O)[O-])o2)C(=O)N1`, the Potency result was “inactive”.
In the case of `C=C/C(C)=C/[C@@]1(C)SC(=O)C(C)=C1O`, the Potency result is “inactive”.
The same measure for `CC(C(=O)O)c1ccc(C(=O)c2cccs2)cc1` (stereo not given): “inactive”; for `C#CC1(O)CC[C@H]2[C@@H]3CCC4=CCCC[C@@H]4[C@H]3CC[C@@]21C` (stereo not given in full): “inactive”.
Next, `O=c1cc(-c2ccccc2)oc2ccccc12`: “inactive”.
Next, `CN(C)[C@@H]1C(=O)C(C(=O)NCN2CCCC2)=C(O)[C@@]2(O)C(=O)C3=C(O)c4c(O)cccc4[C@@](C)(O)C3C[C@@H]12` (stereo not given in full): “inactive”; `COc1cccc2c1C(=O)c1c(O)c3c(c(O)c1C2=O)C[C@@](O)(C(=O)CO)C[C@@H]3O[C@H]1C[C@H](N)[C@H](O[C@@H]2CCCCO2)[C@H](C)O1`: “inactive”; `CN[C@H](CC(C)C)C(=O)N[C@H]1C(=O)N[C@@H](CC(N)=O)C(=O)N[C@H]2C(=O)N[C@H]3C(=O)N[C@H](C(=O)N[C@H](C(=O)O)c4cc(O)cc(O)c4-c4cc3ccc4O)[C@H](O)c3ccc(c(Cl)c3)Oc3cc2cc(c3O[C@@H]2O[C@H](CO)[C@@H](O)[C@H](O)[C@H]2O[C@H]2C[C@](C)(N)[C@H](O)[C@H](C)O2)Oc2ccc(cc2Cl)[C@H]1O`: “inactive”.
As for `CCCCC1C(=O)N(c2ccccc2)N(c2ccc(O)cc2)C1=O` (stereo not given), the Potency entry is “inactive”.
The same measure for `CC1(C)[C@@H](O[C@H]2O[C@H](C(=O)O)[C@@H](O)[C@H](O)[C@H]2O[C@@H]2O[C@H](C(=O)O)[C@@H](O)[C@H](O)[C@H]2O)CC[C@]2(C)[C@H]3C(=O)C=C4[C@@H]5C[C@@](C)(C(=O)O)CC[C@]5(C)CC[C@@]4(C)[C@]3(C)CC[C@@H]12`: “inactive”; for `O=C1NC(O)=NC1(c1ccccc1)c1ccccc1`: “inactive”.
Regarding `C[S+](CC[C@H](N)C(=O)O)C[C@H]1O[C@@H](n2cnc3c(N)ncnc32)[C@H](O)[C@@H]1O` (stereo not given in full), the Potency entry is “inactive”.
`CC[C@@H](C)[C@H]1O[C@]2(CC[C@@H]1C)C[C@@H]1C[C@@H](C/C=C(\C)[C@@H](O[C@H]3C[C@H](OC)[C@@H](O[C@H]4C[C@H](OC)[C@@H](O)[C@H](C)O4)[C@H](C)O3)[C@@H](C)/C=C/C=C3\CO[C@@H]4[C@H](O)C(C)=C[C@@H](C(=O)O1)[C@]34O)O2`: the Potency result was “inactive”.
The same measure for `NCCO`: “inactive”; for `Nc1ccc(O)c([N+](=O)[O-])c1`: “inactive”; for `Nc1ccc([N+](=O)[O-])cc1O`: “inactive”.
Next, `S=c1[nH]c2ccccc2s1`: “inactive”; `O=C(O)[C@H](CC(=O)N1C[C@H]2CCCC[C@H]2C1)Cc1ccccc1`: “inactive”; `CO[C@H]1C[C@@H]2CC[C@@H](C)[C@@](O)(O2)C(=O)C(=O)N2CCCC[C@H]2C(=O)O[C@H]([C@H](C)C[C@@H]2CC[C@@H](O)[C@H](OC)C2)CC(=O)[C@H](C)C=C(C)[C@@H](O)[C@@H](OC)C(=O)[C@H](C)C[C@H](C)/C=C/C=CC=C1C`: “inactive”.
As to `O=C(O)c1ccccc1Nc1cccc(C(F)(F)F)c1`, the Potency result is “inactive”.
The same measure for `COC(=O)[C@H]1[C@H]2C[C@@H]3c4[nH]c5cc(OC)ccc5c4CCN3C[C@H]2C[C@@H](OC(=O)/C=C/c2cc(OC)c(OC)c(OC)c2)[C@@H]1OC`: 7.94 µM (active).
With `Cc1onc(-c2c(F)cccc2Cl)c1C(=O)N[C@@H]1C(=O)N2[C@@H]1SC(C)(C)[C@@H]2C(=O)O`, the Potency result was “inactive”.
As to `CC[C@H]1OC(=O)[C@H](C)C(=O)[C@H](C)[C@@H](O[C@@H]2O[C@H](C)C[C@H](N(C)C)[C@H]2O)[C@](C)(OC)C[C@@H](C)C(=O)[C@H](C)[C@H]2N(CCCCn3cnc(-c4cccnc4)c3)C(=O)O[C@]12C`, the Potency result was “inactive”.
The same measure for `Nc1nc2ccc([N+](=O)[O-])cc2s1`: “inactive”.
Next, `C=CCCCCCCCCC(=O)O`: “inactive”.
For `CC(C(=O)O)c1ccc(C(=O)c2ccccc2)s1` (stereo not given), the Potency entry was “inactive”.
Next, `COc1cc(NC(C)CCCN)c2ncccc2c1` (stereo not given): “inactive”; `Cc1c(C(=O)O)c(O)cc2c1C(=O)c1c(O)c([C@@H]3O[C@H](CO)[C@@H](O)[C@H](O)[C@H]3O)c(O)c(O)c1C2=O`: “inactive”; `CO/N=C(\C(=O)N[C@@H]1C(=O)N2C(C(=O)O)=C(COC(C)=O)CS[C@H]12)c1csc(N)n1` (stereo in doubt): “inactive”.
Consider `CC(=O)O[C@H]1C[C@@]2(C)[C@@H](C[C@@H](O)[C@H]3[C@@]4(C)CC[C@@H](O)[C@@H](C)[C@@H]4CC[C@@]32C)/C1=C(\CCC=C(C)C)C(=O)O`, for which the Potency entry is “inactive”.

Values taken from PubChem BioAssay (NCATS).
